# Screening data deposited in PubChem by National Center for Advancing Translational Sciences (NCATS).
# Hits are enriched below; roughly 2.4% of the tested compounds scored in any of these assays.
# FEN1 inh: qHTS Assay for the Inhibitors of Human Flap endonuclease 1 (FEN1) | P39748 | Recombinant FEN1 flap cleavage, fluorescence, 15 min | Potency, µM (series often up to 114 µM), without a hit: top-dose activity change, negative = inhibition, most hits filed as inhibitors | actives 0.35% (n = 390,000) | AID 588795, 2011; also: potency is read from the fitted curve at half-maximal effect; % is scaled to controls: 0 for no effect and ±100 for the full control effect; nearly all actives have a fitted effect of over 65% in size
#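 Enzyme 10 nM, 15 min RT preincubation with compound; start with substrate 50 nM final; reads at 0 and 15 min; qHTS titration, four-parameter Hill fit.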
# TDP1 block: qHTS Assay for Inhibitors of Tyrosyl-DNA Phosphodiesterase (TDP1); Tyrosyl-DNA phosphodiesterase 1 (Homo sapiens), Q9NUW8; recombinant TDP1, AlphaScreen DNA substrate cleavage; Potency, µM (titrated, usually from 130 µM), inactives show top-dose activity change, negative = inhibition, most hits filed as inhibitors; actives 0.28% (n = 350,000); also: potency is read from the fitted curve at half-maximal effect; % is scaled to controls: 0 for no effect and ±100 for the full control effect; nearly all actives have a fitted effect of over 40% in size
#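 Signal: AlphaScreen proximity between streptavidin donor and anti-FITC acceptor beads on intact substrate. Reaction: Tdp1 1 nM, substrate 15 nM final, 5 min RT after 15 min compound preincubation.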
# Pol kappa inh-1: qHTS for Inhibitors of Polymerase Kappa. purified Pol kappa, fluorescent DNA synthesis assay, 10 min. Potency, µM (top dose mostly 107 µM), inactives show at the highest dose activity, negative = inhibition, most hits filed as inhibitors. actives 0.53% (n = 400,000); also: potency is read from the fitted curve at half-maximal effect; % is scaled to controls: 0 for no effect and ±100 for the full control effect
#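 Inhibition of 10 nM Pol kappa is measured by a fluorescent read-out at 0 and 10 min following addition of 50 nM substrate (final), with a 15-min room-temperature compound preincubation.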
# Pol eta inh-1: qHTS for Inhibitors of Polymerase Eta. AID 588591, 2011. actives 1.2% (n = 390,000). recombinant Pol eta, fluorescent DNA replication assay. Potency, µM (top dose mostly 114 µM), for inactives: at the highest dose activity change, negative = inhibition, hits mostly inhibitors; also: potency is read from the fitted curve at half-maximal effect; % is scaled to controls: 0 for no effect and ±100 for the full control effect
# Target sequence (Q9Y253 whole entry, looked up): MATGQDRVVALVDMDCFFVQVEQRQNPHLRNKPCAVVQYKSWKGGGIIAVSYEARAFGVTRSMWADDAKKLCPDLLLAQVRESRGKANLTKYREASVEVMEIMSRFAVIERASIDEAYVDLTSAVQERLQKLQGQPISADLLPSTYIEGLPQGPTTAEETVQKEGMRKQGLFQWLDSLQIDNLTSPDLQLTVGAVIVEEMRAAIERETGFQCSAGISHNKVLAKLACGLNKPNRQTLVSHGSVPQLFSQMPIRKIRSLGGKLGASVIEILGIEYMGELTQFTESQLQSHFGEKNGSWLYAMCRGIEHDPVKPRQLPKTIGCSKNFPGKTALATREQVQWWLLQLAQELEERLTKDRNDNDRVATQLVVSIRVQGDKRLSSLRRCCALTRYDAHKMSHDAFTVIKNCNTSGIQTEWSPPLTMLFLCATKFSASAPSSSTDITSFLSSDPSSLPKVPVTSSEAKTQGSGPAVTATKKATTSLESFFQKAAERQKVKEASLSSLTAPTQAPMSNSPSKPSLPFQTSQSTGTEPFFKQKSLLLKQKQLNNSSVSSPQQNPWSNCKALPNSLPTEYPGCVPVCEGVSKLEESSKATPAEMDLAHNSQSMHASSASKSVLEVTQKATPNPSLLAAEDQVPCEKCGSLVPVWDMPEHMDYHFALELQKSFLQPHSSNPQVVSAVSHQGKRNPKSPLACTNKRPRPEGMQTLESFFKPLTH
#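 Pol eta at 10 nM preincubated with compounds 15 min at room temperature; reaction started with fluorescent substrate (50 nM final) and read kinetically at 0 and 10 min.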
# POLB inh: qHTS Assay for Inhibitors of DNA Polymerase Beta | Potency, µM (titrated, usually from 114 µM), inactives show at the top dose activity change, negative = inhibition, actives largely listed as inhibitors | AID 485314, 2010 | actives 1.3% (n = 340,000) | P06746 | Pol beta primer extension/strand displacement, fluorescence kinetic; also: potency is read from the fitted curve at half-maximal effect; % is scaled to controls: 0 for no effect and ±100 for the full control effect
#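 Curves were derived by four-parameter Hill fits of normalized qHTS data. The kinetic fluorescent primer-extension read was taken at 0 and 10 min after 50 nM substrate, following a 15 min room-temperature preincubation of 10 nM enzyme with compounds.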
# Pol iota inh: qHTS for Inhibitors of Polymerase Iota; Pol iota fluorescent replication assay, 10 min; Potency, µM (doses to about 115 µM), without a hit: at the top dose activity, negative = inhibition, hits mostly inhibitors; actives 1% (n = 390,000); AID 588590, 2011; also: potency is read from the fitted curve at half-maximal effect
#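 Pol iota at 10 nM preincubated 15 min with compounds at room temperature; reaction started with fluorescent substrate, 50 nM final. Fluorescence read kinetically at 0 and 10 min; buffer-only wells as negative control.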
# TbPGK inh: qHTS for inhibitors of Phosphogylcerate Kinase: Hit Validation Screen. shares compounds with Pol kappa inh-1. TbPGK coupled GAPDH assay, Kinase-Glo luminescence. Potency, µM (titrated, usually from 57.5 µM), inactives show top-dose activity change, negative = inhibition, usual class: inhibitors. actives 79% (n = 500); also: potency is read from the fitted curve at half-maximal effect; % is scaled to controls: 0 for no effect and ±100 for the full control effect; nearly all actives have a fitted effect of over 65% in size
# Pol iota confirm: qHTS for Inhibitors of Polymerase Iota: Confirmatory Assay for Cherry-picked Compounds | shares compounds with Pol kappa inh-1 | Pol iota primer extension, TAMRA/BHQ fluorescence | Potency, µM, usual class: inhibitors | actives 77% (n = 1,500) | AID 720496, 2013; also: potency is read from the fitted curve at half-maximal effect
# GALK confirm: Confirmation Assay for Inhibitors of Human Galactokinase (GALK); shares compounds with Pol eta inh-1; purified GALK, Kinase-Glo ATP depletion luminescence; Potency, µM (doses to about 115 µM), inactives show top-dose activity, negative = inhibition, most hits filed as inhibitors; actives 70% (n = 150)
# Redox cycling: Confirmatory Assay for Inhibitors of Human Galactokinase (GALK): Phenol-HRP redox assay counterscreen; shares compounds with Pol eta inh-1; Phenol red-HRP H2O2 redox cycling, absorbance 600 nm; Potency, µM (top dose mostly 115 µM), for inactives: at the top dose activity change, negative = H2O2 signal, actives largely listed as inhibitors; actives 40% (n = 150)
# HEK293 viability: Secondary Assay for Inhibitors of Human Galactokinase (GALK): HEK-293 Cell Viability Assay; AID 2547, 2010; Potency, µM (titrated, usually from 46.1 µM), for the others: top-dose activity change, negative = cytotoxicity, usual class: inhibitors; HEK-293 viability, ATP luminescence (CellTiter-Glo), 24/48 h; shares compounds with Pol eta inh-1; actives 10% (n = 170); also: potency is read from the fitted curve at half-maximal effect; % is scaled to controls: 0 for no effect and ±100 for the full control effect
# Pol kappa inh-2: qHTS for Inhibitors of Polymerase Kappa: Confirmatory Assay for Cherry-picked Compounds; shares compounds with Pol eta inh-1; purified Pol-kappa, fluorescent strand-displacement substrate; Potency, µM, usual class: inhibitors; actives 76% (n = 920); AID 720501, 2013; also: potency is read from the fitted curve at half-maximal effect
# Pol eta inh-2: qHTS for Inhibitors of Polymerase Eta: Confirmatory Assay for Cherry-picked Compounds. actives 64% (n = 2,600). Potency, µM, hits mostly inhibitors. AID 720502, 2013. Pol eta primer extension, TAMRA/BHQ fluorescence, 10 min. shares compounds with Pol eta inh-1; also: potency is read from the fitted curve at half-maximal effect
# * = called active by the depositor; ? = inconclusive; . = no result shown; ! = a repeat was not active; [ ] = another dose, or the depositor's remark. Calls follow the shape of the dose curve; as a rule, active = well fitted curve in the direction sought with a large enough effect; inconclusive = small, poorly fitted or top-dose-only effect, or another doubt; inactive = no such curve, though single readings can be large; an effect the other way counts as inactive or inconclusive.
SMILES,FEN1 inh,TDP1 block,Pol kappa inh-1,Pol eta inh-1,POLB inh,Pol iota inh,Pol iota confirm,Pol eta inh-2,others
CSc1ccc(NC(=O)c2cccnc2)cc1C#N,-4%,0%,-1%,-29%,?,7%,.,.,
CC(C)C(C)NC(=O)CSc1nc2scc(-c3ccco3)c2c(=O)n1-c1ccccc1 (stereo not given),-2%,-2%,-19%,?,-4%,?,.,.,
CCc1nn2c(=O)cc(COC(=O)c3ccc(NC(=O)c4cccs4)cc3)nc2s1,0%,1%,-4%[60.1 µM],-11%,9%,41%,.,.,
Cc1ccc(S(=O)(=O)N2CCC(c3nc(-c4cccs4)nc4ccccc34)CC2)cc1,-16%,.,?,.,.,8%,.,.,
Nc1nc(=S)c2ncn(C3OC(CO)C(O)C3O)c2[nH]1 (stereo not given),89µM*,?,?,4µM*,0.16µM*,?,34*,27*,TbPGK inh=12µM*;Pol kappa inh-2=15*
O=c1c(OC2OC(CO)C(O)C(O)C2OC2OC(CO)C(O)C(O)C2O)c(-c2ccc(O)cc2)oc2cc(O)cc(O)c12 (stereo not given),?,.,50µM*,11µM*,22µM*,28µM*,?,?,
COc1cc2c(NC3CCN(C)CC3)nc(N3CCCN(C)CC3)nc2cc1OCCCCCC(N)=O,0%,.,-6%,.,.,-10%,.,.,
Cc1[nH][nH]c(=O)c1C(c1ccc(-c2cccc(C(=O)O)c2)o1)c1c(C)[nH][nH]c1=O,-18%,8.9µM*,89µM*,13µM*,20µM*,2.2µM*,67*,30*,
CC(C)(C)C(=O)NCCc1csc2nc(-c3ccc(F)cc3)nn12,14%,0%,1%[60.1 µM],-20%,2%,1%,.,.,
COc1ccc(-c2noc(-c3ccccc3-c3ccccc3)n2)cc1,-14%,-3%,0%,-16%,5%,16%,.,.,
O=C(Cc1cccs1)OCC(=O)c1ccco1,-30%,.,25µM*,8.9µM*,14µM*,?,75*,60*,
CN(Cc1cc(Cl)cc(Cl)c1)CC(C(=O)c1ccccc1)c1ccccc1 (stereo not given),-19%,.,-4%,-5%,.,8%,.,.,
Oc1cccc(/C=N/NC(=S)Nc2cccnc2)c1O,?,0%,?,20µM*,16µM*,7.9µM*,38*,85*,
Cc1ccc(NC(=O)CN2C(=O)N/C(=C/c3cc(C)n(-c4ccc(C(=O)O)cc4)c3C)C2=O)cc1,-10%,.,?,22µM*,50µM*,35µM*,42*,27*,Pol kappa inh-2=24*
Cc1ccc(C2=NC(=O)/C(=C/c3cc(O)c(O)c(Br)c3)S2)cc1,11µM*,4%,1.8µM*,0.79µM*,1.6µM*,1.3µM*,17*,3.8*,Pol kappa inh-2=5.3*
CC(=O)N[C@@H](CC(=O)N[C@H](CCC(=O)O)C(=O)O)C(=O)O,17%,.,0%,-21%,.,19%,.,.,
O=C(CCc1ccc(O)c(O)c1)N/N=C/c1cc2c(cc1[N+](=O)[O-])OCO2,?,-10%,25µM*,18µM*,25µM*,32µM*,?,30*,
CC(=O)Nc1ccc(S(=O)(=O)N2CCC(N3CCN(Cc4ccc(C)cc4)C(=O)C3=O)CC2)cc1,7%,-8%,-38%,?,45µM*,79µM*,?,.,
COc1ccc(C(CC(=O)N2CCOCC2)c2c(OC)cc(OC)c3ccc(=O)oc23)cc1 (stereo not given),2%,-15%,?,?,?,?,.,.,
CCCCn1c(N)c(-c2nc3ccccc3o2)c2c([N+](=O)[O-])nn(C)c(=O)c21,?,1%,-11%,?,?,?,42*,.,
Cc1cc(C)c2c(-n3cccc3)c(C(=O)NCCc3ccccc3)sc2n1,10%,9%,-4%,-9%,-13%,-6%,.,.,
O=C(COC(=O)c1cc2c(s1)CCC2)Nc1ccc(F)cc1,-3%,35µM*,32µM*,18µM*,8.9µM*,20µM*,24*,24*,
CCOc1ccc(/C=C/c2nc3ccccc3n2S(=O)(=O)c2cccc(Cl)c2)cc1,-17%,7%,?,-13%,1%,3%,.,.,
COC(=O)c1cc(C)nc2c1C(=O)C(=O)C=C2N1CCOCC1,-23%,-4%,-10%,4.5µM*,-8%,1.3µM*,6*,5.4*,TbPGK inh=4.6µM*;GALK confirm=5.3µM*;Redox cycling=2.7µM*;HEK293 viability=8.9µM*
O=C(NCc1ccc2c(c1)CCN2C(=O)c1ccccc1)c1ccco1,-9%,1%,-6%[60.1 µM],-16%,42%,-1%,.,.,
